The record followed here is PubChem BioAssay AID1347081 (National Center for Advancing Translational Sciences (NCATS), 2019).

Records with an inconclusive call do not appear. Active and inactive are the calls of the source. Calls follow the shape of the full dose curve.

The nature of this experiment: qHTS for Inhibitors of the Functional Ribonucleoprotein Complex (vRNP) of Lassa (LASV) Arenavirus: Viability assay - alamar blue signal for LASV Confirmatory Screen. The conditions noted are these: LASV vRNP counter-screen cells; series mostly up to 53.9 µM. In general terms: Quantitative high-throughput screening tests each substance at several concentrations.
As for `CCN(CC)C(=O)N[C@@H]1C=C2c3cccc4[nH]cc(c34)C[C@@H]2N(C)C1`, the Potency result was “inactive”. The same measure for `CC(O)(P(=O)(O)O)P(=O)(O)O`: “inactive”; for `O=C(Nc1ccccc1)Nc1ccc(-c2ccc(C(=O)[C@H]3CCC[C@H]3C(=O)O)cc2)cc1`: “inactive”.

As for `C=C(C)C1Cc2c(ccc3c2OC2COc4cc(OC)c(OC)cc4C2C3=O)O1` (centres undefined), the Potency was 0.0968 µM (active). Regarding `CCCCC/C(C=O)=C\c1ccccc1`, the Potency result is “inactive”. Take `CC(O)C(O)[C@H]1CNc2nc(N)[nH]c(=O)c2N1` (some centres undefined): the Potency entry is “inactive”. As for `CCC1OC2(C)C(O)C(/C=C/C=C/C=C/c3oc(=O)cc(OC)c3C)OC1(C)C2OC(C)=O` (centres undefined), the Potency was 0.109 µM (active). Regarding `CCC(c1ccc(O)cc1)C(CC)c1ccc(O)cc1` (centres undefined), the Potency entry was “inactive”. Consider `CC1OC(=O)[C@@H](C(C)C)NC(=O)C(C(C)C)OC(=O)[C@H](C(C)C)NC(=O)C(C)OC(=O)[C@@H](C(C)C)NC(=O)C(C(C)C)OC(=O)[C@H](C(C)C)NC(=O)C(C)OC(=O)[C@@H](C(C)C)NC(=O)C(C(C)C)OC(=O)[C@H](C(C)C)NC1=O` (some centres undefined), for which the Potency was 1.22 µM (active). In the case of `CCCCCN=C(N)N/N=C/c1c[nH]c2ccc(OC)cc12`, the Potency is 8.63 µM (active). On to `CN1C(C(=O)Nc2ccccn2)=C(O)c2ccccc2S1(=O)=O`, for which the Potency result was “inactive”. For `Cc1ncc([N+](=O)[O-])n1CC(C)O` (centres undefined), the Potency result was “inactive”. Under `COc1ccc(Cc2nccc3cc(OC)c(OC)cc23)cc1OC` stands 13.7 µM (active). Take `CCc1cncnc1N1CCN(Cc2nc3ccc(C(F)(F)F)cc3[nH]2)CC1`: the Potency is 12.5 µM (active).

Take `Cc1cnc(NC(=O)C2=C(O)c3ccccc3S(=O)(=O)N2C)s1`: the Potency entry was “inactive”. As to `S=C(NCc1ccc2c(c1)OCO2)N1CCN(c2ncnc3c2oc2ccccc23)CC1`, the Potency was 8.85 µM (active). As for `CC(=O)OCC(=O)[C@@]12N=C(C)O[C@H]1C[C@H]1[C@@H]3CCC4=CC(=O)C=C[C@]4(C)[C@@H]3[C@@H](O)C[C@@]12C`, the Potency entry is “inactive”.

As to `CC1=C(C)C(=O)C(CCCCC#CCCCC#CCO)=C(C)C1=O`, the Potency was 24.3 µM (active). As to `Cc1cc2c(C(C)C)c(O)c(O)c(C=O)c2c(O)c1-c1c(C)cc2c(C(C)C)c(O)c(O)c(C=O)c2c1O`, the Potency is 21.7 µM (active).

As to `O=C1Cc2cc(CCN3CCN(c4nsc5ccccc45)CC3)c(Cl)cc2N1`, the Potency result is “inactive”.

For the compound `CCCCCC[C@H]1C(=O)O[C@H](C)[C@H](NC(=O)c2cccc(NC=O)c2O)C(=O)O[C@@H](C)[C@@H]1OC(=O)CC(C)C`, the Potency was 0.0544 µM (active).

With `CC[C@@]1([C@@H]2O[C@@H]([C@H]3O[C@@](O)(CO)[C@H](C)C[C@H]3C)C[C@H]2C)CC[C@H]([C@]2(C)CC[C@]3(C[C@H](O)[C@@H](C)[C@@H]([C@@H](C)[C@@H](OC)[C@H](C)C(=O)O)O3)O2)O1`, the Potency was 4.21 µM (active).

With `COC(=O)c1nc(Cl)c(Cl)nc1N`, the Potency is 1.93 µM (active). In the case of `O=C(Nc1ccc([N+](=O)[O-])cc1Cl)c1cc(Cl)ccc1O`, the Potency was 2.17 µM (active).
